From the supplement of paper PMC10849652
About 8,800 targets were measured; listed, in parts, are those with a hit and a random draw of the rest. About 0.5% of all pairs of compound and target were hits.

How the values were obtained:
Test in all cases: log2 fold change, soluble protein after heating vs DMSO (PISA); higher = thermal stabilisation; K562 lysate, 10 uM; active = over 0.2 and 3.5 SD of the protein, either way, in both replicates (recomputed)
[1] = compound: C1=CC=C(C=C1)[C@H](COC2=CC3=C(C=C2)NC(=O)N3)NC(=O)C4=CC=CN(C4=O)CC5=CC(=C(C=C5)F)F
In short: (§1)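 Following dounce homogenisation of K562 pellets in PBS pH 7.4 with 1 mM MgCl2, crude extract at 1 mg/mL protein was incubated for 30 min with 10 μM compound. Aliquots were then heated for 3 min over 48°C-58°C and pooled, NP-40 was added to 0.5% at 4°C, and soluble protein was recovered as the supernatant at 21,000xg for 90 min. Channel-sum-equalised TMTpro 16plex LC-MS/MS quantified this protein. Each value, from duplicates, is a log-two fold change in thermal stability relative to solvent controls.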

[2] = compound: CC1=C(SC2=C1C(=N[C@H](C3=NN=C(N32)C)CC(=O)N)C4=CC=C(C=C4)Cl)C
In short: as §1

[3] = compound: CC1=C2C(=CC=C1)N=C(N(C2=O)C3=CC=CC=C3C)CN4C=NC5=C(N=CN=C54)N
In short: as §1

[4] = compound: Cc1sc2c(c1C)C(c1ccc(Cl)cc1)=N[C@@H](CC(=O)OC(C)(C)C)c1nnc(C)n1-2
In short: as §1

[5] = compound: c1ccc([C@@H]2C[C@H]2NC2CCNCC2)cc1
In short: as §1

Measured: log2 fold change

C16orf70 (UniProt Q9BSU1)
inactive: [1] -0.007 | [2] -0.073 | [3] -0.071 | [4] 0.033

AUH (UniProt Q13825)
inactive: [1] 0.034 | [2] 0 | [3] 0.129 | [4] -0.112 | [5] -0.009

C15orf41 (UniProt Q9Y2V0)
Sequence of UniProt Q9Y2V0 (Q9Y2V0 whole entry, looked up): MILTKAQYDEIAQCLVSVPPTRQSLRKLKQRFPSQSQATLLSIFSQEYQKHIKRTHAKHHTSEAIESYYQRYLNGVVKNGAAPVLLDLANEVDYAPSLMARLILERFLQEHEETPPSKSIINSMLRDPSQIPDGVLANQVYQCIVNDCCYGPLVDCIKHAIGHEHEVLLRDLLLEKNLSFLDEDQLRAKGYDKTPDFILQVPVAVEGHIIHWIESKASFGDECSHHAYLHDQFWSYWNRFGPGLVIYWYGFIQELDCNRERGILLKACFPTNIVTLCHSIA
inactive: [1] 0.111 | [2] -0.007 | [3] 0.029 | [4] 0.084 | [5] -0.008

CELF2 isoform 3 (UniProt O95319)
inactive: [1] -0.009 | [2] -0.012 | [3] 0.005 | [4] 0.012 | [5] 0.08

C3 (UniProt P01024)
inactive: [1] 0.013 | [2] 0.054 | [3] 0.132 | [4] -0.035 | [5] -0.03

CDK13 (UniProt Q14004)
inactive: [1] -0.091 | [2] -0.031 | [3] -0.052 | [4] 0.049 | [5] 0.052

CCPG1 isoform 5 (UniProt Q9ULG6)
inactive: [1] -0.069 | [2] -0.118 | [3] 0.046 | [4] -0.082 | [5] -0.026

CDKN2AIP (UniProt Q9NXV6)
Sequence of UniProt Q9NXV6 (Q9NXV6 whole entry, looked up): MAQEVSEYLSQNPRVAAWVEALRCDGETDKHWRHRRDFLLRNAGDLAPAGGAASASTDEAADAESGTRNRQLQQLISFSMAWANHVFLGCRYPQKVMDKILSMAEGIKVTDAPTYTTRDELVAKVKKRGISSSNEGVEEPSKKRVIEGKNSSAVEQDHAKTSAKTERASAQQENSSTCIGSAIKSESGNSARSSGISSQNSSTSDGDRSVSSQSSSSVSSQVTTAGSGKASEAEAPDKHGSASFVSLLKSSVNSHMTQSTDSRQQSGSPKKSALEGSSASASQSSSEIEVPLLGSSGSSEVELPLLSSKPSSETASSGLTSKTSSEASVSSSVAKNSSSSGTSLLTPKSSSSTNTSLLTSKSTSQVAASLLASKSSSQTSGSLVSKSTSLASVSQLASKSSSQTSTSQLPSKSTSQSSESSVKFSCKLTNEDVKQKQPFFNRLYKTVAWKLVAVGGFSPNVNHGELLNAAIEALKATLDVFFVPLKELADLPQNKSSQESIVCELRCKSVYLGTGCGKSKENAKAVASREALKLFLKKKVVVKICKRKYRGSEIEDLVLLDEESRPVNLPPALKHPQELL
inactive: [1] 0.01 | [2] 0.024 | [3] 0.027 | [4] -0.041 | [5] -0.013

CCNB2 (UniProt O95067)
inactive: [1] -0.005 | [2] 0.026 | [3] 0.047 | [4] 0.048 | [5] 0.033

CDCA8 (UniProt Q53HL2)
inactive: [1] 0.038 | [2] 0.037 | [3] -0.213 | [4] -0.048 | [5] 0.104

ATP11A (UniProt P98196)
inactive: [1] 0.04 | [2] -0.014 | [3] -0.004 | [4] 0.005 | [5] -0.026

CCDC186 (UniProt Q7Z3E2)
Sequence of UniProt Q7Z3E2 (Q7Z3E2 whole entry, looked up): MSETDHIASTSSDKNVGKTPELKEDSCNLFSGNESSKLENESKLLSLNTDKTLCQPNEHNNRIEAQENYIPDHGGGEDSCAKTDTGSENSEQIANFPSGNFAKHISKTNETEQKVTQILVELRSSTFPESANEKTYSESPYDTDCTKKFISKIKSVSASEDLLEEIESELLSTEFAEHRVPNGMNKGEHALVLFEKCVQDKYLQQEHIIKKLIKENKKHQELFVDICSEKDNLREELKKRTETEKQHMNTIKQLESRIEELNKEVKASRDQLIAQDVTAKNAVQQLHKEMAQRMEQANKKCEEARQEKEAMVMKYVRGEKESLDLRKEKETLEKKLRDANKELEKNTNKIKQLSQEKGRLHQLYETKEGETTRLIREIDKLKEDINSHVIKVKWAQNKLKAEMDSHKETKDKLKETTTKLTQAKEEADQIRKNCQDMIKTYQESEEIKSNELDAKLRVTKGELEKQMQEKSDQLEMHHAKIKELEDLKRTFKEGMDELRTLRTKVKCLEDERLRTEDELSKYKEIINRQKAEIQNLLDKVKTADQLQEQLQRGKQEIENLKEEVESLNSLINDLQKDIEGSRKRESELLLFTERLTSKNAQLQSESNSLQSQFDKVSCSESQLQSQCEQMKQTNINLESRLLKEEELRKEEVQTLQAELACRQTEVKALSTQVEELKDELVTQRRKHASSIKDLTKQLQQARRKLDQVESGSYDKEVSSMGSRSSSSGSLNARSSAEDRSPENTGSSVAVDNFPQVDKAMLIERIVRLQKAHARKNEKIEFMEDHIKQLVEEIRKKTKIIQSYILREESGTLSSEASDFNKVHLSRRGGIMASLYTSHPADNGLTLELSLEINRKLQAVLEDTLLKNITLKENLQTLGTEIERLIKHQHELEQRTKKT
inactive: [1] 0.031 | [2] 0.085 | [3] 0.055 | [4] -0.016 | [5] 0.105

BCL2L12 (UniProt Q9HB09)
inactive: [1] 0.162 | [2] 0.119 | [3] 0.035 | [4] -0.011 | [5] -0.044

CCDC85B (UniProt Q15834)
inactive: [1] -0.033 | [2] -0.132 | [3] 0.08 | [4] -0.04 | [5] -0.034

BAG4 (UniProt O95429)
inactive: [1] 0.059 | [2] 0.021 | [3] -0.023 | [4] 0.03 | [5] 0.003

CDK11B (UniProt P21127)
inactive: [1] -0.035 | [2] 0.029 | [3] 0.005 | [4] 0.035 | [5] -0.001

CBX1 (UniProt P83916)
Sequence of UniProt P83916 (P83916 whole entry, looked up): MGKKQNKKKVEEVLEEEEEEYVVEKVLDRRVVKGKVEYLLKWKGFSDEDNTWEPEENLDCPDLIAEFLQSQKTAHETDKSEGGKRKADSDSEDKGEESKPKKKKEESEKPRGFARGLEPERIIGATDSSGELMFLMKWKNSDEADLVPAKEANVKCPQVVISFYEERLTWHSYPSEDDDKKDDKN
inactive: [1] 0.031 | [2] -0.03 | [3] 0.032 | [4] 0.009 | [5] 0.13

CDC42BPA isoform 6 (UniProt Q5VT25)
inactive: [1] 0.008 | [2] -0.003 | [3] -0.008 | [4] 0.026 | [5] 0.052

CHD4 isoform 2 (UniProt Q14839)
inactive: [1] 0 | [2] 0.003 | [3] 0.029 | [4] 0.021 | [5] 0.009

CCDC130 (UniProt P13994)
inactive: [1] 0.01 | [2] 0.038

BRD3 (UniProt Q15059)
Sequence of UniProt Q15059 (Q15059 whole entry, looked up): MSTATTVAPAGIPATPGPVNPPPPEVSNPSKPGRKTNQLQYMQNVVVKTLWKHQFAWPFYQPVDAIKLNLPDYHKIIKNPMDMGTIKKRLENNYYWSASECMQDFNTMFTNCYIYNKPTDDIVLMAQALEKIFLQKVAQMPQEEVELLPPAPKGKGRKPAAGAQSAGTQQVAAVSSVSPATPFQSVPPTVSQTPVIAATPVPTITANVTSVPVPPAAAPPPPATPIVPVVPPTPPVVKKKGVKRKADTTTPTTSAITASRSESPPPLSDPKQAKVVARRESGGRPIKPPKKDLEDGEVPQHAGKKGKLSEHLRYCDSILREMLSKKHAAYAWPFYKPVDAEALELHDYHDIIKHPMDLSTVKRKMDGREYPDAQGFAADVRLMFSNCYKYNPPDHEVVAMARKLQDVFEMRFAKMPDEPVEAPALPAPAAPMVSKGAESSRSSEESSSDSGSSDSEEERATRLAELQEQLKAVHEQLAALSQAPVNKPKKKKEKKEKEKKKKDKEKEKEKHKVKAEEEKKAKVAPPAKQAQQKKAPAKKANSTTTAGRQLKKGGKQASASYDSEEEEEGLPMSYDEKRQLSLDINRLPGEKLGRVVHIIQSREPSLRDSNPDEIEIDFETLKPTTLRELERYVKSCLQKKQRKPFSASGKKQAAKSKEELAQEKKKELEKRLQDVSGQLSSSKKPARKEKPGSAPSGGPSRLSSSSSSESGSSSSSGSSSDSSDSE
inactive: [1] 0.027 | [3] 0.112 | [5] -0.167
active: [2] 0.631 | [4] 0.5

CAPNS1 (UniProt U3KPR7)
inactive: [1] 0.019 | [2] 0.122

CCAR2 (UniProt Q8N163)
inactive: [1] 0.001 | [2] 0.005 | [3] -0.007 | [4] 0.003 | [5] 0.004

CASP6 (UniProt P55212)
inactive: [1] 0.004 | [2] 0.011 | [3] 0.015 | [4] 0.009 | [5] -0.005

CDK5RAP3 isoform 4 (UniProt Q96JB5)
inactive: [1] -0.011 | [2] -0.018 | [3] 0.022 | [4] -0.01 | [5] -0.154

CDK2 (UniProt P24941)
inactive: [1] 0.006 | [2] 0.004 | [3] -0.039 | [4] 0.076 | [5] -0.028

ATRIP (UniProt Q8WXE1)
Sequence of UniProt Q8WXE1 (Q8WXE1 whole entry, looked up): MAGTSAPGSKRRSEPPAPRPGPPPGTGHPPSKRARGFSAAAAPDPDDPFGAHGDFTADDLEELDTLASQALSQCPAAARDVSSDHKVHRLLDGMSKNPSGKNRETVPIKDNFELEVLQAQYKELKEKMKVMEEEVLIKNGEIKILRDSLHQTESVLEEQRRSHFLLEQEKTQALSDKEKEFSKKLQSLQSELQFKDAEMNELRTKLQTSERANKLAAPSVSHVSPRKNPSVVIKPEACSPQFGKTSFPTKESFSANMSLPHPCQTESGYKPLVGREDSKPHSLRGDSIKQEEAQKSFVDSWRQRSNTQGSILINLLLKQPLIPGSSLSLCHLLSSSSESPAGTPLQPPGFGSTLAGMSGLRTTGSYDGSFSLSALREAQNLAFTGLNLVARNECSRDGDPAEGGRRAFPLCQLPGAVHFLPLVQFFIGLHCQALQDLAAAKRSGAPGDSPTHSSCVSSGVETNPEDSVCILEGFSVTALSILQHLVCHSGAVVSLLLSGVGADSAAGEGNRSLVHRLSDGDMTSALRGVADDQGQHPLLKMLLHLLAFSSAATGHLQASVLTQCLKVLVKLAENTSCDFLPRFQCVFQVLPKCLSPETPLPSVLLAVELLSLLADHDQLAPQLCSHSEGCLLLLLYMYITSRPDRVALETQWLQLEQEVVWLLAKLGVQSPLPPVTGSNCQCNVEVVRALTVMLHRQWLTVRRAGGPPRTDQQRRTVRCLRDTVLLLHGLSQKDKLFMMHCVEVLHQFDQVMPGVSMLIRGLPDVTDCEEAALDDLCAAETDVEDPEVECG
inactive: [1] -0.042 | [2] -0.02 | [3] -0.056 | [4] -0.032 | [5] 0.093

ATG7 (UniProt O95352)
inactive: [1] 0.014 | [2] 0.003 | [3] 0.028 | [4] -0.014 | [5] 0.044

BNIP1 (UniProt Q12981)
inactive: [1] 0.021 | [2] -0.051 | [3] 0.001 | [4] 0.018 | [5] 0.149

CFDP1 (UniProt Q9UEE9)
inactive: [1] 0.051 | [2] -0.03 | [3] -0.017 | [4] -0.03 | [5] -0.124

CCDC22 (UniProt O60826)
inactive: [1] -0.009 | [2] 0 | [3] -0.044 | [4] 0.053 | [5] 0.032

CAMK2G isoform 8 (UniProt Q13555)
inactive: [1] 0.048 | [2] -0.063 | [3] -0.053 | [4] -0.007 | [5] -0.037

CAMKK1 isoform 2 (UniProt Q8N5S9)
inactive: [1] 0.006 | [2] 0.03 | [3] 0.011 | [4] 0.071 | [5] -0.103

BPHL (UniProt Q86WA6)
inactive: [1] 0.284 | [2] 0.038 | [3] -0.028 | [4] 0.158 | [5] 0.014

AURKA (UniProt O14965)
inactive: [1] -0.053 | [2] -0.001 | [3] -0.042 | [4] -0.055 | [5] -0.157

C12orf45 (UniProt Q8N5I9)
inactive: [1] 0.074 | [2] 0 | [3] -0.007 | [4] -0.008 | [5] -0.122

ATAD1 (UniProt Q8NBU5)
inactive: [1] -0.052 | [2] 0.032 | [3] -0.015 | [4] -0.092 | [5] 0.002

CARD11 (UniProt Q9BXL7)
Sequence of UniProt Q9BXL7 (Q9BXL7 whole entry, looked up): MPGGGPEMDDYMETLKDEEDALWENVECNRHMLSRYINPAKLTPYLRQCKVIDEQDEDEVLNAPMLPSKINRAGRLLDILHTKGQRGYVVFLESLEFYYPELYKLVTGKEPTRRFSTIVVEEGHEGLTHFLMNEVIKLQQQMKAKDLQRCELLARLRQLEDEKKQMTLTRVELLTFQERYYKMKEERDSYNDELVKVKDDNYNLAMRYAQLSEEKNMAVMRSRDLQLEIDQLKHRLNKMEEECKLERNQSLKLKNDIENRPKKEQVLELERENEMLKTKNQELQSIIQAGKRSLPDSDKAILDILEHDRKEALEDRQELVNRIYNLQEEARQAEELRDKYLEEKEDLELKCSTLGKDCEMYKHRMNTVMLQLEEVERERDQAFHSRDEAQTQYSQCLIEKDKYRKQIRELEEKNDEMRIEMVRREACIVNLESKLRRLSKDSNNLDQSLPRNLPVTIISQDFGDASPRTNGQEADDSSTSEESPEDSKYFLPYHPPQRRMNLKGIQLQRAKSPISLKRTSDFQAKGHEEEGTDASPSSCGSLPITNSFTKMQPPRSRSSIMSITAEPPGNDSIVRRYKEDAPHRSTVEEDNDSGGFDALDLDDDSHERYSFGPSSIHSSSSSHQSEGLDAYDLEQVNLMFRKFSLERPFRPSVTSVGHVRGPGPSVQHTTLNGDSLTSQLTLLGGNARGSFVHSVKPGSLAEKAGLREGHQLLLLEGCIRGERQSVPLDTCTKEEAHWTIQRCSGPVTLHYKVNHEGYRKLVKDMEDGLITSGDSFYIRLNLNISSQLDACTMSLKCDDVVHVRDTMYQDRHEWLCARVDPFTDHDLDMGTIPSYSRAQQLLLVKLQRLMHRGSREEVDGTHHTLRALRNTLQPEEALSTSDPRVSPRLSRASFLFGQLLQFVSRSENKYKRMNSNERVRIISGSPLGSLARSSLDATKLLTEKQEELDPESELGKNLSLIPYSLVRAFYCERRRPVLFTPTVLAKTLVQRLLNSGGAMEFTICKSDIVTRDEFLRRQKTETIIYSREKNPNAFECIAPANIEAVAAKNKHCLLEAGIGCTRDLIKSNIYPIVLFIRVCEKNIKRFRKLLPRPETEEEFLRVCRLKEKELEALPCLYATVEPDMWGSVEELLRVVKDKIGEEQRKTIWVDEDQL
inactive: [1] 0.193 | [2] 0.252 | [3] 0 | [4] -0.084 | [5] -0.019

CBFA2T3 (UniProt O75081)
inactive: [1] -0.029 | [2] -0.01 | [3] 0.058 | [4] 0.009 | [5] 0.019

CCDC32 isoform 2 (UniProt Q9BV29)
inactive: [1] -0.132 | [2] -0.103 | [3] -0.058 | [4] 0.015 | [5] -0.109

CBR1 (UniProt P16152)
inactive: [1] 0.03 | [2] -0.004 | [3] 0.013 | [4] -0.021 | [5] -0.056

C18orf25 isoform 2 (UniProt Q96B23)
inactive: [1] -0.005 | [2] 0.224 | [3] 0.008 | [4] 0.089 | [5] -0.003

CHD5 (UniProt Q8TDI0)
inactive: [1] -0.039 | [2] 0.003 | [3] -0.002 | [4] 0.085 | [5] 0.032

CAMK1 (UniProt Q14012)
inactive: [1] 0.096 | [2] 0.014 | [3] -0.007 | [4] 0.026 | [5] -0.047

BLOC1S6 (UniProt Q9UL45)
inactive: [1] -0.078 | [2] 0.035 | [3] -0.04 | [4] -0.046 | [5] 0.021

BET1 (UniProt O15155)
inactive: [1] -0.053 | [2] 0.013 | [3] 0.032 | [4] 0.038 | [5] 0.009

CALM2 (UniProt P0DP24)
inactive: [1] -0.07 | [2] -0.177 | [3] 0.009 | [4] -0.088 | [5] -0.001

CARNMT1 (UniProt Q8N4J0)
inactive: [1] 0.032 | [2] -0.003 | [3] 0.072 | [4] -0.039 | [5] -0.174

CCDC51 (UniProt Q96ER9)
inactive: [1] -0.063 | [2] 0.023 | [3] -0.029 | [4] 0.014 | [5] 0.157

C3orf33 (UniProt Q6P1S2)
inactive: [1] 0.074 | [2] 0.143 | [3] -0.386 | [4] -0.03 | [5] -0.226

CCNC (UniProt P24863)
inactive: [1] 0.045 | [2] -0.09 | [3] -0.035 | [4] -0.036 | [5] -0.129

CASC4 (UniProt Q6P4E1)
Sequence of UniProt Q6P4E1 (Q6P4E1 whole entry, looked up): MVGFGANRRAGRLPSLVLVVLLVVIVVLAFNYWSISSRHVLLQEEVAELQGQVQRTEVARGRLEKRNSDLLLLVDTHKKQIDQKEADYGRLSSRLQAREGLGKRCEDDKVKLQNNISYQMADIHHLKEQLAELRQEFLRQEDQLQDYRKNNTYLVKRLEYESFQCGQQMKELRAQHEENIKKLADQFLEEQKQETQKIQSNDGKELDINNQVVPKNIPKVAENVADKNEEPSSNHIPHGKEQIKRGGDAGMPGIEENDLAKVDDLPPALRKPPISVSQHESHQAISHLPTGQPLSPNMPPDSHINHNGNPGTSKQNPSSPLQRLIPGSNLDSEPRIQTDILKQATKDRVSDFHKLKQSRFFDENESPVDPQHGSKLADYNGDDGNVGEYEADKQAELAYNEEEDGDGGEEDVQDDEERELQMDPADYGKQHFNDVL
inactive: [1] -0.008 | [2] 0.027 | [3] 0.039 | [4] -0.015 | [5] -0.055

C1orf112 (UniProt Q9NSG2)
inactive: [1] 0.066 | [2] -0.011 | [3] -0.007 | [4] 0.066 | [5] -0.345

CEP41 (UniProt Q9BYV8)
inactive: [1] -0.026 | [2] -0.06 | [3] -0.106 | [4] -0.068 | [5] -0.045
